In all, about 310,000 compounds went through this assay and about 14,000 (4.5%) showed an effect of 50% or more. Effects have a minus sign here. Shown is part of a subset that was picked to be rich in strong results.
The molecules below were run against human ether-à-go-go-related gene (hERG) potassium channel (human, UniProt Q12809) (assay: primary screen, population patch clamp on CHO cells stably expressing hERG; higher = less effect of the substance).
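Further: peak tail current of the secondary pulse compared with the same well before compound.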

Chain of human ether-à-go-go-related gene (hERG) potassium channel (Q12809 whole entry, looked up): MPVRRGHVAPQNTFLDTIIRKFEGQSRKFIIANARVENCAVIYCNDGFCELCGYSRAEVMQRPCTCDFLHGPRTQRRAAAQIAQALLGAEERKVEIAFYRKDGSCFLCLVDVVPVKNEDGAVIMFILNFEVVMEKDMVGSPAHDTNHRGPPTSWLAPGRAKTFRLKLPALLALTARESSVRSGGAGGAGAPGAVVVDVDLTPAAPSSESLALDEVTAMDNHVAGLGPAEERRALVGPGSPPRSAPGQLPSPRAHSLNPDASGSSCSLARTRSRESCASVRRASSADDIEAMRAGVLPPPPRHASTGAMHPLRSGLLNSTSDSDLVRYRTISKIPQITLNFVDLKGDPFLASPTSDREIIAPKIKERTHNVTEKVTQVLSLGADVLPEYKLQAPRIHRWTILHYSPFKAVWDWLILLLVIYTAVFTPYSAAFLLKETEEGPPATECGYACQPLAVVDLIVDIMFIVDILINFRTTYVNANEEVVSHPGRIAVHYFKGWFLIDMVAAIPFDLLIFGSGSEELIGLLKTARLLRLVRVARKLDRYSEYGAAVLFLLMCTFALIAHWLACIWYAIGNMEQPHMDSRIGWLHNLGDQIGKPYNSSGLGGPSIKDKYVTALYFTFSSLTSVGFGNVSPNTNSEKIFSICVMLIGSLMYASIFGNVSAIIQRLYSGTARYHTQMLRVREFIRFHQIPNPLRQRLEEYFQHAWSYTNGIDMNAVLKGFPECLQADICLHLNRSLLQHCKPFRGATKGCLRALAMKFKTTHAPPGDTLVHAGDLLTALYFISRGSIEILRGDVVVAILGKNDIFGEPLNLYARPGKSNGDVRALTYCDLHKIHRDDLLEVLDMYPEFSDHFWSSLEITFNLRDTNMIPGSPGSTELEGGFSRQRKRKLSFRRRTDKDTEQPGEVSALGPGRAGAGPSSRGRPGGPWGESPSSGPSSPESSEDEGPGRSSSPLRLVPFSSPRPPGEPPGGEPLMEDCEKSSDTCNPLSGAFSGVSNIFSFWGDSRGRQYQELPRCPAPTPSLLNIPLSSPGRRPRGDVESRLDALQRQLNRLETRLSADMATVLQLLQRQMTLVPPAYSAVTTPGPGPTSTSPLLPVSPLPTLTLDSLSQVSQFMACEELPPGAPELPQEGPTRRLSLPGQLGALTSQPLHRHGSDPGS

| Structure (SMILES) | hERG current change (%, negative = inhibition) at 10uM |
| --- | --- |
| CCN(CC)CCCNc1nc2cc(OC)c(OC)cc2c2nc(-c3cccnc3)nn12 | -2.29% |
| O=C(/C=C/c1ccc(Br)cc1)NC(=S)N1C[C@H]2C[C@H](C1)c1cccc(=O)n1C2 | -57.9% |
| CCN(CC)S(=O)(=O)c1ccc(C)c(NC(=O)CNc2cccc(S(=O)(=O)N3CCOCC3)c2)c1 | -17.7% |
| Cc1cccc(OC2CCN(Cc3c(C(=O)N4CCCC4)nc4ccccn34)CC2)c1 | -59.4% |
| Oc1ccc[nH+]c1SCc1ccccc1.[Br-] | 12.7% |
| COc1ccc(CN2CCC(CO)(Cc3ccccc3)CC2)cc1Cn1cccn1 | -76.5% |
| Fc1cccc(Cc2noc(CN3CCN(C4CCc5ccccc5C4)CC3)n2)c1 (centres unmarked) | -78.6% |
| COC(=O)CNC(=O)c1c(-c2ccccc2Cl)noc1C | -5.68% |
| CC(=O)c1ccc(NC(=O)C(C)OC(=O)c2ccc(NS(=O)(=O)c3ccc(F)c(F)c3)cc2)cc1 (centres unmarked) | -6.98% |
| COc1ccc2c(C)nc(Nc3nc(C)cc(C)n3)nc2c1 | 5.64% |
| O=C1CN(c2nc(-c3ccccc3)c3cc(Cl)ccc3n2)c2ccccc2N1 | 13.1% |
| O=C(C1CCC1)N1CCN(c2ccc(Cl)cc2)CC1 | -5.33% |
| Cc1cc(C(=O)Nc2ccccc2)oc1C | 7.57% |
| COCc1c(C(=O)N2CCN(Cc3ccc4c(c3)OCO4)CC2)oc2ccccc12 | -40.8% |
| Cc1cccc(C2c3[nH]c4ccccc4c3CCN2C(=O)Cc2n[nH]c(C)n2)n1 (centres unmarked) | 5.57% |
| O=C(CSc1nnc(COc2ccccc2)o1)c1ccccc1 | 1.95% |
| Cc1nc(SCC(=O)Nc2c(C)nn(C)c2C)c2cnn(-c3ccccc3)c2n1 | 14% |
| COc1cc(/C=N/NC(=O)CN2CCCCC2)ccc1OCc1ccc(Br)cc1 | -59% |
| O=C(OCc1ccc(Br)cc1)c1ccncc1 | 5.25% |
| CCCCc1ccc(NC(=O)CC(C)C)cc1 | -6.78% |
| COc1ccc(NC(=S)NCCc2c[nH]c3ccccc23)cc1 | -7.49% |
| Cc1nn(-c2ccccc2)c(Cl)c1C(=O)NCCCCNC(=O)c1c(C)nn(-c2ccccc2)c1Cl | -2.76% |
| CN(C)S(=O)(=O)c1ccc(C(=O)OCc2ccc([N+](=O)[O-])cc2)cc1 | 17.6% |

| Structure (SMILES) | hERG current change (%, negative = inhibition) at 10uM |
| --- | --- |
| CC(C)(C)c1ccc(C(=O)N2CCC(=O)N(C(CO)Cc3ccccc3)CC2)cc1 (centres unmarked) | -16.7% |
| CN(C)CCN(C(=O)c1ccc2ccccc2c1)c1nc2ccc(Br)cc2s1.Cl | 13.2% |
| O=C1CN(C(=O)COc2ccc(F)cc2Cl)c2ccccc2N1 | -19.5% |
| c1ccc(CN2CCOCCOCCOCC2)cc1 | 15.6% |
| Cc1cc(NC(=O)Cn2nnc3sc4c(c3c2=O)CCCC4)no1 | 9.97% |
| O=C(c1ccccc1OCc1ccccc1Br)N1CCN(c2ncccn2)CC1 | -37.2% |
| CC(=O)NCCNc1nc2c(-c3cccc(C)c3)nnn2c2ccccc12 | 12.8% |
| COCCOC1CCN(C(=O)c2cc(COc3ccc(-n4cncn4)cc3)on2)CC1 | -22.8% |
| O=c1c2ccccc2[nH]c(=S)n1CCN1CCCC1 | -19.1% |
| CC(=O)Nc1c(O)n(C)c2ccccc12 | 13.6% |
| CC(C)c1ccc(C2NC(=O)NC3=C2CCc2ccccc23)cc1 (centres unmarked) | -33.5% |
| OC(CN1CCc2ccccc2C1)c1ccccc1 (centres unmarked) | -9.09% |
| CC(=O)c1ccc(OCC(=O)N(C2CCCCC2)C2CCS(=O)(=O)C2)cc1 (centres unmarked) | -2.18% |
| O=C(Nc1ccc(S(=O)(=O)N2CCOCC2)cc1)c1ccc(F)cc1 | -6.51% |
| COC(=O)Nc1ccc(S(=O)(=O)N2CCCc3ccccc32)cc1 | 8.63% |
| O=C(CSc1nc2ccccc2c(=O)n1Cc1ccco1)Nc1cccc(O)c1 | 3.9% |
| COc1cccc2sc(N(CCCN(C)C)C(=O)CCS(=O)(=O)c3ccccc3)nc12 | -62.7% |
| O=C1c2ccccc2C(=O)N1CSc1nnc2c3ccccc3n(CCc3ccccc3)c2n1 | 14.4% |
| Cc1ccc(S(=O)(=O)N(Cc2cccc(C(F)(F)F)c2)C(=O)N2CCN(C)CC2)cc1 | 10.3% |
| CCN1C(=O)CC(N2CCN(c3ccc(C(=O)c4ccncc4)cc3)CC2)C1=O (centres unmarked) | -12.3% |
| O=C(c1ccc([N+](=O)[O-])cc1)N1CCSC1c1cccc(Cl)c1 (centres unmarked) | -69.3% |
| CCCCNC(=S)Nc1ccc(Cl)cc1 | 3.01% |
| OCCC1CN(Cc2cccc3c2OCO3)CCN1C1CCCCC1 (centres unmarked) | -9.67% |

| Structure (SMILES) | hERG current change (%, negative = inhibition) at 10uM |
| --- | --- |
| CCOC(=O)c1[nH]c2ccc(Br)cc2c1NC(=O)CCN1CCN(C(=O)OCC)CC1 | -44% |
| O=[N+]([O-])c1ccc(NCCNCCOc2nonc2-c2ccccc2)c([N+](=O)[O-])c1 | -68.6% |
| CC(Sc1nnnn1-c1ccccc1)C(=O)Nc1ccc(Cl)cn1 (centres unmarked) | -54.2% |
| CCCCN(C)CCCNC(=O)CN1N=C(c2ccc(Cl)cc2)CCC1=O | -56.7% |
| Cc1nn(C)c(C)c1CNC(=O)Nc1cccc(Cl)c1 | 6.93% |
| Cc1ccc2c(c1)NC(=O)C(CC(=O)NCCN(CC(C)C)CC(C)C)O2 (centres unmarked) | -24.7% |
| Nc1c(Cl)cc(-c2csc(N3CCCC3c3nc4cc(Cl)c(Cl)cc4n3CCCO)n2)cc1Cl (centres unmarked) | -2.8% |
| CC(=O)c1ccc(OCCCCOc2ccc(C(C)=O)cc2)cc1 | 21.4% |
| CCn1c(/C=C\c2ccccc2C)nc2ccccc2c1=O | -19.1% |
| S=C(Nc1ccc2nc(-c3ccccn3)c(-c3ccccn3)nc2c1)N1CCCCCC1 | -15.6% |
| COc1ccc(O)c(/C=N/NC(=O)c2ccc(OCc3cccc(Br)c3)cc2)c1 | 9.95% |
| c1ccc(-c2cccc(-c3ccccc3)n2)cc1 | 18.4% |
| O=C(COC(=O)c1cccc(S(=O)(=O)N2CCc3ccccc32)c1)NCc1ccco1 | 21.5% |
| O=C(O)C1=C[C@H](c2ccc(F)cc2)C[C@H](OCc2ccc(CO)cc2)O1 | 4.49% |
| COc1ccc2cc(C(=O)C3CCCN(C(=O)c4cccnc4)C3)ccc2c1 (centres unmarked) | -25.1% |
| CCC(C)NC(=O)CSc1nc2ccccc2c(=O)n1CCCN1CCCCC1 (centres unmarked) | -13.8% |
| Cc1ccccc1CSc1nnnn1-c1ccc(C(N)=O)cc1 | 14.7% |
| COc1ccc2[nH]c(O)c(NC(C)=O)c2c1 | 1.61% |
| Cc1cc(S(=O)(=O)NCC(C)C)ccc1OCC(=O)NCc1ccccn1 | -22.8% |
| COc1ccc2nc3oc(C(=O)NC4CCN(Cc5ccccc5)CC4)cc3cc2c1 | -67.1% |
| O=C(CSc1nc(-c2ccco2)cc(C(F)(F)F)n1)N1CCN(Cc2ccccc2)CC1 | -58.8% |
| Cc1nnc(SCC(=O)N2c3ccccc3CC2C)s1 (centres unmarked) | -54.2% |
| COc1cc(/C=C/c2ccc3c(Br)cc(Br)c(O)c3n2)ccc1O | 17.2% |

| Structure (SMILES) | hERG current change (%, negative = inhibition) at 10uM |
| --- | --- |
| Cc1ccccc1N1CC(C(=O)O)CC1=O (centres unmarked) | 14.1% |
| O=C(CCCN1C(=O)NC2(CCCC2)C1=O)N1CCN(S(=O)(=O)c2ccccc2)CC1 | 0.403% |
| COc1cccc(C(=O)N2CCC(n3nccc3NC(=O)CCOc3ccccc3)CC2)c1 | -0.0371% |
| Cc1ccc(-c2noc(CSc3nnc(-c4ccncc4)n3-c3ccc(F)cc3)n2)cc1 | -10.3% |
| CCN(CC)CCn1c2c(c(SCC(=O)Nc3ccc(F)c(F)c3)nc1=O)CCC2 | -70.5% |
| COc1ccc(N2CC(C)Cn3c2nc2c3c(=O)[nH]c(=O)n2C)cc1 (centres unmarked) | -24.3% |
| CCCCCC(=O)Nc1ccc(-c2csc(C)n2)cc1 | 18.7% |
| O=C(NNC(=S)NC(=O)c1ccccc1[N+](=O)[O-])c1ccccc1Cl | 6.38% |
| Cc1cc(C(F)(F)F)nn1C(=O)c1cccnc1Cl | -5.15% |
| O=C(NNc1cc(Cl)cc(Cl)c1)C1CCC1 | 21.9% |
| COc1ccc(CCNCc2ccccc2)cc1.O=C(O)C(=O)O | -23.9% |
| O=C(CNS(=O)(=O)c1ccc(Br)s1)N1CCN(c2ccc(F)cc2)CC1 | -25.2% |
| CCc1ccc2c(CSc3nnnn3C)cc(=O)oc2c1 | -68.1% |
| Cc1ccc(-c2cc(C(=O)NCC3CCCO3)c3ccccc3n2)cc1C (centres unmarked) | 12.1% |
| CCn1cc(CN2CCCC(C(=O)Nc3ccc(-c4nc5ccccc5[nH]4)cc3)C2)c(C)n1 (centres unmarked) | -21% |
| Cc1ccc(NC(=O)c2nc(S(=O)(=O)Cc3ccccc3C)ncc2Cl)cc1C | 2.81% |
| CN(c1ccc(-c2csc(NC(=O)C3CC(=O)N(Cc4ccco4)C3)n2)cc1)S(C)(=O)=O (centres unmarked) | -19% |
| O=C(CSc1oc(-c2cccs2)nc1S(=O)(=O)c1ccccc1)NC1CCCCC1 | 17.7% |
| O=C(C[n+]1cc(-c2ccc(F)cc2)n2c1CCC2)Nc1nc(-c2ccc(F)cc2)cs1.[Cl-] | -76.7% |
| CCOC(=O)C1(CCCc2ccccc2)CCN(C(=O)CCn2cnnn2)CC1 | -56.6% |
| O=C(NCCc1ccccc1)C1CCN(Cc2ccccc2F)CC1.O=C(O)C(=O)O | 1.53% |
| C/C(=C/c1ccccc1)C(=O)N1CC(C)OC(C)C1 (centres unmarked) | 11.7% |
| C=CCn1c(SCC(=O)Nc2ccccc2F)nc2ccccc2c1=O | 5.56% |
